# Data as given in publication PMC5540273 (PLoS ONE, 2017).
# “And” between values parts separate entries of the source, which are not always exact repeats. Equal values may be shown once. Read-outs that look alike come from different tables or passages of the source.
# Key:
# PIKFYVE = conditions: concentration: 1 μM, replicates: in singlicate, n = 1
# PIM1 = conditions: concentration: 1 μM, replicates: in singlicate, n = 1
# PIM2 = conditions: concentration: 1 μM, replicates: in singlicate; n = 1
# PIM3 = conditions: concentration: 1 μM, replicates: in singlicate, n = 1
# PIP5K1A = conditions: concentration: 1 μM, replicates: in singlicate, n = 1
# PIP5K1C = conditions: concentration: 1 μM, replicates: in singlicate, n = 1
# PIP5K2B = conditions: concentration: 1 μM, replicates: in singlicate, n = 1
# PIP5K2C = system: T1, PIP5K2C; conditions: concentration: 1 μM, replicates: in singlicate, n = 1
# T1 construct: gene PIP4K2C
# PKAC-alpha = system: T2, PKAC-alpha; conditions: concentration: 1 μM, replicates: in singlicate, n = 1
# T2 construct: gene PRKACA
# PKAC-beta = system: T3, PKAC-beta; conditions: concentration: 1 μM, replicates: in singlicate, n = 1
# T3 construct: gene PRKACB
# PKMYT1 = conditions: concentration: 1 μM, replicates: in singlicate, n = 1
# PKN1 = conditions: concentration: 1 μM, replicates: in singlicate, n = 1
# PKN2 = conditions: concentration: 1 μM, replicates: in singlicate, n = 1
# PLK1 = conditions: n = 1
# PLK2 = conditions: concentration: 1 μM, replicates: in singlicate, n = 1
# PLK3 = conditions: concentration: 1 μM, replicates: in singlicate, n = 1
# PLK4 = conditions: concentration: 1 μM, replicates: in singlicate, n = 1
# PRKCD = conditions: concentration: 1 μM, replicates: in singlicate, n = 1
# PRKCE = conditions: concentration: 1 μM, replicates: in singlicate, n = 1
# PRKCH = conditions: concentration: 1 μM, replicates: in singlicate, n = 1
# [1] = concentration: 1 μM, replicates: in singlicate
# 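Also: KINOMEscan kinase panel screen.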
compound,measurement,setting,value
Cl.Cl.Cl.Fc1ccc(-c2ncn(C3CCNCC3)c2-c2ccnc(Nc3ccccc3)n2)cc1 [SB-238039],%Inh,PIKFYVE; 1 µM,5% and 24%
same,%Inh,PIM1; 1 µM,15% and 2%
same,%Inh,PIM2,0%
same,%Inh,PIM3; 1 µM,19% and 0%
same,%Inh,PIP5K1A; 1 µM,46% and 0%
same,%Inh,PIP5K1C; 1 µM,25% and 0%
same,%Inh,PIP5K2B; 1 µM,24% and 0%
same,%Inh,PIP5K2C; 1 µM,48% and 41%
same,%Inh,PKAC-alpha; 1 µM,64% and 46%
same,%Inh,PKAC-beta; 1 µM,73% and 65%
same,%Inh,PKMYT1; 1 µM,0% and 1%
same,%Inh,PKN1; 1 µM,0% and 9%
same,%Inh,PKN2; 1 µM,0% and 24%
same,%Inh,"PLK1; concentration: 1 μM, replicates: in singlicate, 1 µM",4% and 0%
same,%Inh,PLK2; 1 µM,6% and 0%
same,%Inh,PLK3; 1 µM,15% and 0%
same,%Inh,PLK4; 1 µM,7% and 26%
same,%Inh,PRKCD; 1 µM,66% and 28%
same,%Inh,PRKCE; 1 µM,69% and 29%
same,%Inh,PRKCH; 1 µM,58% and 19%
O=C(NCCCN1CCOCC1)c1cccc(Nc2nccc(Nc3ccc(Oc4ccccc4)cc3)n2)c1 [GW663929],%Inh,PIKFYVE,37%
same,%Inh,PIM1,22%
same,%Inh,PIM2,0%
same,%Inh,PIM3,4%
same,%Inh,PIP5K1A,18%
same,%Inh,PIP5K1C,0%
same,%Inh,PIP5K2B,0%
same,%Inh,PIP5K2C,83%
same,%Inh,PKAC-alpha,4%
same,%Inh,PKAC-beta,0%
same,%Inh,PKMYT1,0%
same,%Inh,PKN1,16%
same,%Inh,PKN2,0%
same,%Inh,PLK1; [1],0%
same,%Inh,PLK2,0%
same,%Inh,PLK3,4%
same,%Inh,PLK4,17%
same,%Inh,PRKCD,0%
same,%Inh,PRKCE,4%
same,%Inh,PRKCH,0%
COc1ccc(CNC(=O)NC2CCN(c3ccnc(Nc4ccc(OC)cc4)n3)C2)cc1 (stereo not drawn) [GSK1379727],%Inh,PIKFYVE,29%
same,%Inh,PIM1,0%
same,%Inh,PIM2,0%
same,%Inh,PIM3,0%
same,%Inh,PIP5K1A,0%
same,%Inh,PIP5K1C,57%
same,%Inh,PIP5K2B,4%
same,%Inh,PIP5K2C,33%
same,%Inh,PKAC-alpha,0%
same,%Inh,PKAC-beta,0%
same,%Inh,PKMYT1,2%
same,%Inh,PKN1,0%
same,%Inh,PKN2,0%
same,%Inh,PLK1; [1],0%
same,%Inh,PLK2,0%
same,%Inh,PLK3,0%
same,%Inh,PLK4,0%
same,%Inh,PRKCD,0%
same,%Inh,PRKCE,15%
same,%Inh,PRKCH,17%
CNc1ncnc2[nH]ncc12 [SKF-18355],%Inh,PIKFYVE,11%
same,%Inh,PIM1,0%
same,%Inh,PIM2,8%
same,%Inh,PIM3,0%
same,%Inh,PIP5K1A,22%
same,%Inh,PIP5K1C,0%
same,%Inh,PIP5K2B,0%
same,%Inh,PIP5K2C,0%
same,%Inh,PKAC-alpha,31%
same,%Inh,PKAC-beta,16%
same,%Inh,PKMYT1,1%
same,%Inh,PKN1,0%
same,%Inh,PKN2,2%
same,%Inh,PLK1; [1],31%
same,%Inh,PLK2,12%
same,%Inh,PLK3,23%
same,%Inh,PLK4,6%
same,%Inh,PRKCD,0%
same,%Inh,PRKCE,12%
same,%Inh,PRKCH,0%
Cc1cccc(-c2nc(-c3ccc(S(C)(=O)=O)cc3)sc2-c2ccncc2)c1,%Inh,PIKFYVE,25%
same,%Inh,PIM1,13%
same,%Inh,PIM2,2%
same,%Inh,PIM3,12%
same,%Inh,PIP5K1A,22%
same,%Inh,PIP5K1C,2%
same,%Inh,PIP5K2B,55%
same,%Inh,PIP5K2C,0%
same,%Inh,PKAC-alpha,0%
same,%Inh,PKAC-beta,0%
same,%Inh,PKMYT1,20%
same,%Inh,PKN1,17%
same,%Inh,PKN2,0%
same,%Inh,PLK1; [1],0%
same,%Inh,PLK2,8%
same,%Inh,PLK3,6%
same,%Inh,PLK4,10%
same,%Inh,PRKCD,24%
same,%Inh,PRKCE,7%
same,%Inh,PRKCH,10%
COc1cc2ncn(-c3cc(OCc4sccc4Cl)c(C(N)=O)s3)c2cc1OC [GSK448459],%Inh,PIKFYVE,0%
same,%Inh,PIM1,11%
same,%Inh,PIM2,0%
same,%Inh,PIM3,0%
same,%Inh,PIP5K1A,41%
same,%Inh,PIP5K1C,79%
same,%Inh,PIP5K2B,20%
same,%Inh,PIP5K2C,50%
same,%Inh,PKAC-alpha,0%
same,%Inh,PKAC-beta,0%
same,%Inh,PKMYT1,0%
same,%Inh,PKN1,0%
same,%Inh,PKN2,0%
same,%Inh,PLK1; 1 µM,100%
same,%Inh,PLK2,99.5%
same,%Inh,PLK3,99.5%
same,%Inh,PLK4,4%
same,%Inh,PRKCD,0%
same,%Inh,PRKCE,0%
same,%Inh,PRKCH,0%
